Compound activity deposited in PubChem by National Center for Advancing Translational Sciences (NCATS).
Compounds with a hit are over-represented: about 12% of the library has one in this group of screens.
PLK1 PBD block = PLK1 (human) polo-box domain binding inhibition. Plk1 PBD binding of FITC phosphopeptide, fluorescence polarization. Potency, µM, inactives show max response, negative = inhibition, usual class: inhibitors. 360,000 compounds, 2.8% hits. AID 720504; note: series mostly up to about 57 µM; % is set by controls: 0 for no effect and ±100 for the full control effect; nearly all actives have a fitted effect of over 65% in size
G9a block = blocks human histone lysine methyltransferase G9a; Q96KQ7; G9a H3K9 monomethylation, AlphaScreen, 2 h; Potency, µM (doses to about 102 µM), for inactives: top-dose activity, negative = inhibition, actives largely listed as inhibitors; 350,000 compounds, 8.8% hits; AID 504332; note: % is set by controls: 0 for no effect and ±100 for the full control effect; nearly all actives have a fitted effect of over 75% in size
Target sequence (Q96KQ7 913-1193 limits assumed): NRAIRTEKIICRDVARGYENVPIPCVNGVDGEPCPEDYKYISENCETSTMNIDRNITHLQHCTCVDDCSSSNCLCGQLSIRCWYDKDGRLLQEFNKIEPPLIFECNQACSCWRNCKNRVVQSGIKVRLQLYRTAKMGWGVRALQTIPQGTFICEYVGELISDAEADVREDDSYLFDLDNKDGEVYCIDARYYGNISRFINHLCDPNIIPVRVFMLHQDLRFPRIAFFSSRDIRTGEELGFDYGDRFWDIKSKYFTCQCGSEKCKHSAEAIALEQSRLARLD
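Compounds were preincubated with 20 nM G9a for 15 min, after which biotinylated H3K9 peptide (500 nM) and SAM (20 uM) started a 2 h room-temperature reaction. Monomethylated product was quantified by antibody-based AlphaScreen chemiluminescence.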
JMJD2A Tudor = blocks the human JMJD2A Tudor domain; 390,000 compounds, 4.4% hits; Potency, µM (doses to about 114 µM), for the others: at the highest dose activity change, negative = inhibition, usual class: inhibitors; AID 504339; AlphaScreen JMJD2A-Tudor / H3K4me3 peptide binding; note: % is set by controls: 0 for no effect and ±100 for the full control effect; nearly all actives have a fitted effect of over 50% in size
Sfp inh = inhibitors of Bacillus subtilis Sfp phosphopantetheinyl transferase; Biochemical Sfp PPTase activity, qHTS; 310,000 compounds, 3.5% hits; Potency, µM, inactives show largest response in the series, negative = inhibition, hits mostly inhibitors;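 note: the enzyme is Sfp with the accession as filed and its product quenches rhodamine fluorescence; 0% = enzyme reaction without inhibitor and -100% = no enzyme wells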
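Compounds were incubated with enzyme (final 15 nM) for 15 min at room temperature before substrate addition started the reaction. Fluorescence at 525 nm excitation, 598 nm emission was recorded immediately and after 30 minutes.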
BAZ2B block = BAZ2B (human) inhibition; AID 504333; AlphaScreen BAZ2B-H3K14Ac peptide displacement; Q9UIF8; 360,000 compounds, 4.4% hits; Potency, µM (highest dose often 114 µM), for inactives: at the highest dose activity change, negative = inhibition, usual class: inhibitors; note: % is set by controls: 0 for no effect and ±100 for the full control effect; nearly all actives have a fitted effect of over 60% in size
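AlphaScreen displacement of biotin-H3(5-23)K14Ac peptide (50 nM final) from BAZ2B (50 nM final) in PBS pH 7.4, 0.01% Tween-20; complex preformed 30 min RT, then compounds (top 110 uM) 30 min RT, beads 20 min dark.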
HP1b binding inh = HP1-beta chromodomain-methylated histone interaction inhibition; P83916; 390,000 compounds, 0.56% hits; Potency, µM (doses to about 114 µM), for inactives: at the highest dose activity change, negative = inhibition, most hits filed as inhibitors; AID 540317; AlphaScreen HP1-beta / biotin-H3K9me3 peptide binding; note: nearly all actives have a fitted effect of over 70% in size
Target sequence (P83916 whole entry, looked up): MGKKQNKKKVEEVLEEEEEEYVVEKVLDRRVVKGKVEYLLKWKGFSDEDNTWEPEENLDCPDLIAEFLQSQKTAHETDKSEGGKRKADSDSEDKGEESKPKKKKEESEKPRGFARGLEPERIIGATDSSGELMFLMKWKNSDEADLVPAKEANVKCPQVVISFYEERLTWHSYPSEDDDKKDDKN
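AlphaScreen: HP1-beta (50 nM) preformed 30 min with biotin-H3(1-18)K9me3 peptide (50 nM) in PBS pH 7.4, 0.01% Tween-20. Compound added for 30 min at RT, then streptavidin donor/nickel chelate acceptor beads (10 ug/mL) for 30 min.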
Active calls of the source: *; ? = inconclusive; · = not tested or not shown; [ ] = remark or other dose. Calls come from the whole dose curve; as a rule, active = well fitted curve in the direction sought with a large enough effect; inconclusive = small, poorly fitted or top-dose-only effect, or another doubt; inactive = no such curve, though single readings can be large; an effect the other way counts as inactive or inconclusive. Potency is the fitted concentration of half-maximal effect.

SMILES	PLK1 PBD block	G9a block	JMJD2A Tudor	Sfp inh	BAZ2B block	HP1b binding inh
COc1cc2c3cc1Oc1c(OC)c(OC)cc4c1[C@@H](Cc1ccc(O)c(c1)Oc1ccc(cc1)C[C@@H]3N(C)CC2)N(C)CC4	·	·	·	12%	·	·
Cc1[nH]c2ccccc2c1C1=NNC(=Nc2ccc(F)cc2)SC1	-18%	?	56µM*	22µM*	?	?
O=C(C[n+]1ccc(Cc2ccccc2)cc1)Nc1ccc([N+](=O)[O-])cc1Cl	-11%	-9%	-35%	11%	-37%	45%
Cc1cccc(-c2ncc(CN3CCN(CCC(C)C)C(CCO)C3)cn2)c1 (stereo unspecified)	-5%	-2%	-7%	9%	1%	23%
CC(=O)N[C@@H](C)c1nc2ccccc2n1CCCN1CCN(c2nc(-c3ccc(C)cc3)cs2)CC1	-9%	45µM*	?	-15%	?	-17%
O=C(Cc1csc(NC(=O)Nc2cccc(Cl)c2)n1)NCc1cccnc1	-5%	35µM*	-24%	·	?	23%
O=C(CN1C(=O)C2(OCCO2)c2ccccc21)c1ccc(Br)cc1	-14%	40µM*	-7%	9%	-31%	35%
CCOC(=O)c1c(C)[nH]c(O)c1C=Nc1ccc(Cl)cc1	-23%	50µM*	-35%	?	-34%	?
CCOc1ccccc1NC(=S)Nn1cnnc1	2.4µM*	1.8µM*	50µM*	7.1µM*	?	?
C=CCNC(=S)N1CCN(c2ncc(C(F)(F)F)cc2Cl)CC1	-9%	16%	-9%	15%	4%	30%
COc1ccc(Nc2ccc([N+](=O)[O-])cc2[N+](=O)[O-])cc1	-17%	13µM*	50µM*	0%	25µM*	?
CCCNC(=O)c1ccc(N2CCC3(CC2)CC(c2ccccc2)=NO3)c(NC(=O)Cc2ccc(F)cc2)c1	1%	50µM*	-32%	6%	?	28%
COc1cc2nc(Nc3ccc(C)c(C)c3)nc(N)c2cc1OC	1%	-8%	?	?	?	7%
CC(C)c1ccc(/C=C2\SC(=S)N(CC(=O)NCCCN3CCOCC3)C2=O)cc1	-9%	79µM*	?	-29%	32µM*	?
COc1ccc(Cc2nnc(SCC(=O)Nc3c(C)cccc3C)[nH]c2=O)cc1	-3%	-1%	-3%	·	10%	19%
Cc1ccc(-c2cc(C(=O)NN=C3CCCC3)c3ccccc3n2)cc1	-3%	48%[12.7 µM]	-2%	1%	8%	42%
Cc1cccc(CNc2ccnc(-c3ccccc3Cl)n2)c1	·	-8%[0.501 µM]	·	-12%	·	·
COCCn1c(=O)c(C)nc2cnc(OC)nc21	·	2%[0.501 µM]	·	11%	·	·
COC(=O)c1cc(NC(=O)c2cccs2)ccc1N1CCOCC1	27µM*	?	50µM*	-14%	-3%	-2%
Cc1cnc(CNc2ccnc(-c3cccc(NS(C)(=O)=O)c3)n2)cn1	·	-7%[0.501 µM]	·	3%	·	·
Cc1cccc(N2CCN(C(=O)c3c(C)oc4nc(C)nc(N5CCCC5)c34)CC2C)c1 (stereo unspecified)	·	?	-27%	·	-8%[57.1 µM]	14%
CCN(c1ccc(NC(=O)CSc2nnc3nc(C)cc(C)n23)cc1)C(C)C	-5%	45µM*	-32%	4%	?	-5%
CC(=O)Nc1ccc(S(=O)(=O)NNC(=O)c2sc(=S)n(C)c2C)cc1	-11%	0%[59 µM]	0.71µM*	-21%	-11%	13%
O=C1C2CCCN2C(c2ccccc2)N1c1nccs1 (stereo unspecified)	-5%	?	?	50µM*	?	19%
CCCCNc1ccc2c3c(cccc13)C(=O)N(CCCC)C2=O	2.1µM*	323%	171%	28µM*	141%	258%
SMILES	PLK1 PBD block	G9a block	JMJD2A Tudor	Sfp inh	BAZ2B block	HP1b binding inh
C(=Nc1ccccc1)c1ccc[nH]1	-3%	·	-16%	·	·	12%
COc1ccc(N2C(=O)CCC(C(=O)N3CCN(c4ccccn4)CC3)C2c2ccc(F)cc2)cc1 (stereo unspecified)	6%	0%[59 µM]	-4%	17%	-5%	39%
CC12CCC(=O)N1C(C(=O)NCCN1C(=O)S/C(=C\c3ccccc3Cl)C1=O)CS2 (stereo unspecified)	-19%	-3%[12.7 µM]	-19%	·	-1%	21%
CCC(NC(=S)NCc1ccc(F)cc1)c1ccccc1 (stereo unspecified)	-19%	68%	-8%	18%	-38%	50%
COc1ccc(C[C@@H]2CN3C(=NC[C@@H]3C)N2C[C@H](C)NC(=O)c2ccc(C)c(Br)c2)cc1	?	?	-15%	-22%	-28%	34%
CCOc1ccc(-c2cc(OC(=O)c3ccc(OC)cc3)c3c(C)oc(C)c3c(=O)c2)cc1	·	?	-30%	·	-32%	17%
COc1cccc(-n2c(C)c(C(C)=O)c(C(C)=O)c2C)c1	-4%	-35%[59 µM]	-16%	16%	-6%	21%
Cc1occc1-c1nnc(SCC(=O)c2ccc(F)cc2)n1Cc1ccco1	-8%	10µM*	-30%	?	50µM*	-3%
COCCCNC(=S)Nc1cccc(S(=O)(=O)NC2=NCCC2)c1	-7%	0%	-11%	19%	1%	33%
CCN(CC(=O)NC1CCS(=O)(=O)C1)S(=O)(=O)c1ccc(C)cc1C (stereo unspecified)	6%	24%[59 µM]	-20%	6%	9%	32%
Cc1ccc(-c2cc(-c3ccc4c(c3)OCO4)c(C#N)c(N)n2)o1	-24%	?	7%	10µM*	·	33%
C=CCn1c(-c2ccco2)n[nH]c1=S	-13%	?	10µM*	-15%	-5%	38%
COc1ccc(NC(=O)CSc2ccc3ccccc3c2)cc1S(=O)(=O)N1CCCCC1	-4%	-21%	-27%	7%	-5%	17%
O=C(Nc1cccc(Cl)c1N1CCCC1)c1cccc(-c2cc3ccccc3oc2=O)c1	-9%	35µM*	0%	7%	10%	44%
Cc1cc2c(cc1Cl)C(c1ccc3c(c1)OCO3)CC(=O)O2 (stereo unspecified)	·	18%	·	5%	·	·
CCN(CC)CCN(C(=O)c1cccc(N2C(=O)CCC2=O)c1)c1nc2cc3c(cc2s1)OCO3	-10%	50µM*	-19%	-6%	·	26%
O=C(COC(=O)c1ccccc1Br)Nc1cc(S(=O)(=O)N2CCOCC2)ccc1N1CCCC1	-22%	14µM*	-16%[57.1 µM]	-3%	?	-1%
O=C(/C=C/c1ccc(S(=O)(=O)N2CCOCC2)cc1)NC(=S)Nc1ccc(Cl)cc1Cl	-8%	-8%[12.7 µM]	-20%	7%	-4%	-14%
CCc1cc(=O)oc2c(CNCc3ccccc3F)c(O)c(Cl)cc12	30µM*	50µM*	?	-18%	?	40%
